Source: PubChem
These entries were drawn from the full list.
aSyn UTR act: Activators working through SNCA 5'UTR binding (MLPCN); alpha-synuclein 5'UTR reporter, activators screen; activity score, % (tested at 7.5 µM), hits read low; actives 7.1% (n = 300,000); AID 1814; in the data active = activity score below about -60%
Numbers stand for hits; - = inactive.

SMILES | aSyn UTR act
CN1CCc2c(sc3c2C(=O)NC(c2cn(Cc4ccccc4)c4ccccc24)N3)C1 (stereo not drawn) | -
Nc1c(C(=O)N2CCCC2)sc2nc(-c3ccccc3)ccc12 | -190.4
CC(=O)Nc1ccc(OS(=O)(=O)c2ccc([N+](=O)[O-])cc2)cc1 | -115
Cc1ccc(NC(=O)c2sc(Cl)nc2-c2ccccc2)cc1 | -63.4
S=c1[nH]c(-c2ccccc2)cn1-c1ccccc1 | -75.1
C#CCN1C(=O)S/C(=C\c2ccc(-c3ccc(C(=O)O)cc3C)o2)C1=O | -191
Cn1c(=NC(=O)c2ccco2)sc2ccccc21 | -125.8
COc1ccc(-c2nc(SC)n(C(=O)c3ccco3)n2)cc1 | -129.9
CN=c1scc(-c2ccc(OC)cc2)n1/N=C(\C)c1cccnc1 | -156.0
Nc1nc(N)nc(-c2ccc(Cl)cc2)n1 | -112
Cc1cc(O)c(C(=O)Nc2cccc(Cl)c2)c(=O)n1C | -103.8
COc1cc(/C=C(\C#N)c2nc3ccccc3[nH]2)ccc1OC(=O)c1ccco1 | -174.2
Cc1ccc(NC(=S)C2=C(O)c3ccccc3N(C)S2(=O)=O)cc1 | -100
CCC(=O)Nc1cccc(NC(=O)c2ccc(Br)cc2)c1 | -116.7
Cc1ccc(NC(=O)c2c(C(F)(F)F)nn(C)c2SCc2cccc(C(F)(F)F)c2)cc1C | -102.4
c1coc(C2Nc3ccccc3-c3nc4ccccc4n32)c1 (stereo not drawn) | -92.5
Cc1nc(NC(=O)c2ccccc2)sc1-c1csc(Nc2ccc(Cl)cc2Cl)n1 | -83.6
Cc1ccc(Nc2ccc(S(=O)(=O)N3CCOCC3)cc2[N+](=O)[O-])c(C)c1 | -62
Cn1c(/C(C#N)=C(\O)c2ccc(Br)s2)nc2ccccc21 | -71.9
O=C(Nc1ccccc1F)n1ncc2cc(Cl)ccc21 | -73
CSC1=NC2(CCCCC2)CC12C=CC(=O)C=C2 | -63
CCCc1cc(C(=O)NCc2cccs2)no1 | -141
O=C(CCS(=O)(=O)c1ccccc1)Nc1cccc(-c2nc3ccccc3s2)c1 | -134.6
Cc1cccc(OCC(=O)O/N=C(\N)c2ccccn2)c1C | -172.3
Cn1c(NCc2c[nH]c3ccccc23)nc2ccccc21 | -98
SMILES | aSyn UTR act
CN(C)c1ccc(N=C/C=C2\N(C)c3ccccc3C2(C)C)cc1 | -114.4
COc1ccccc1OCCCC(=O)Nc1nccs1 | -97.5
Cc1cc2cc(C#N)c(SCC(=O)Nc3nonc3C)nc2cc1C | -91.8
COc1ccc(N2C(N)=NC(N)=NC2(C)C)cc1 | -
Cc1ccc(-c2cc(C(=O)NC3CCCC3)no2)cc1 | -140.6
Cc1ccc(OCC(=O)Nc2ccccc2F)cc1C | -178
N#CC1=C(N)Oc2c(ccc3ccccc23)C1c1cccs1 (stereo not drawn) | -
CCCCN(CC)CCNC(=O)c1cc2c(=O)n(CC)c3ccccc3c2s1 | -274
Oc1oc(-c2ccccc2)nc1C=NCc1ccccc1 | -133.0
O=C(Nc1ccc(F)cc1Cl)c1ccc2c(=O)n3c(nc2c1)CCC3 | -108.5
CN(C)c1ccc(N=Nc2ccccc2C(=O)OCC(=O)N(C)C2CCCCC2)cc1 | -134.8
COc1cccc(C(=O)/C=C/c2ccc(OCC#N)c(OC)c2)c1 | -121
CCOC(=O)Nc1ccc2c(COC(=O)c3ccccc3O)cc(=O)oc2c1 | -83.4
Cc1cc(N2CCCC2)nc(SCC(=O)c2ccccc2)n1 | -88.5
Cc1cc(NC(=O)c2noc3c2CCCCC3)nn1Cc1ccc(Cl)cc1 | -71
O=C(Nc1nnc(/C=C/c2ccccc2)s1)c1ccco1 | -83
CC(C)c1ccc(NC(=O)C2=NNC(=O)CC2)cc1 | -143
N#Cc1c(Cl)nsc1NC(=O)c1ccccc1 | -65.6
O=C(Nc1ccc(N2CCOCC2)nc1)c1ccccc1Cl | -102
COc1cccc(/C=N/NC(=O)c2ccc(N3CCCC3=O)cc2)c1 | -112.3
O=C(Nc1ccc2nc(-c3ccc(Br)o3)[nH]c2c1)c1cccs1 | -112
COCc1c(C(=O)Nc2ccc(Cl)cc2F)oc2ccccc12 | -116.3
CSc1ccc(/C=C/C(=O)c2c(O)cc(C)oc2=O)cc1 | -117.5
Cc1ccc(Cl)c(OCC(=O)Nc2ccc3c(c2)OCCO3)c1 | -146.1
CSc1ccccc1C(=O)Nc1ccc(C)c(C)c1 | -130
SMILES | aSyn UTR act
N/C(=N\NC(=O)Nc1ccc(Cl)cc1)c1ccccn1 | -113.6
Cn1c(O)c(C2=c3ccccc3=NC2=O)sc1=Nc1ccc(Cl)cc1 | -93.1
C(=N\n1cnnc1)/c1ccc(OCc2cccc3ccccc23)cc1 | -110
COC(=O)/C(C#N)=C1/C=Cc2ccccc2N1 | -99
CC(C)Cc1ccc(/C=C/C(=O)N2CCCCC2)cc1 | -121.0
Cc1cc(=O)[nH]c2n[nH]c(-c3ccccc3)c12 | -63
O=C(Nc1cccnc1)C1CCN(S(=O)(=O)c2cccs2)CC1 | -108.2
CCOc1ccc(N(CC(=O)Nc2ccc(OC)cc2)S(C)(=O)=O)cc1 | -69
Cc1ccc(NC(=O)Nc2ccon2)cc1 | -101.6
CNc1nc(N/N=C/c2cc3c(cc2[N+](=O)[O-])OCO3)nc(Nc2ccccc2)n1 | -
CCCc1nn(C)c(C(=O)Nc2ccccc2)c1Cl | -98.1
O=C(Nc1ccc2c(c1)ncn2-c1ccccc1)c1ccco1 | -131
Cc1cc2ccccn2c1C(=O)Nc1ccc(Cl)cc1 | -116.7
C=CCNc1nc(-c2ccc([N+](=O)[O-])cc2)cs1 | -182.2
CCOC(=O)C1(Cc2cccc(OC)c2)CCCN(C(=O)c2cc(C)oc2C)C1 (stereo not drawn) | -71
Cc1ccc2nc(N3C(=O)C(O)=C(C(=O)c4ccco4)C3c3ccc(C)o3)sc2c1 (stereo not drawn) | -82
O=C(O)c1ccc(-c2nc(-c3ccc(Cl)c(Cl)c3)cs2)cc1 | -100.2
N#CC1CC(c2ccccc2)=NN1c1ccccc1[N+](=O)[O-] (stereo not drawn) | -94.9
Cc1cccn2c(=O)c3cc(C(=O)NC4CCCC4)n(C)c3nc12 | -93
Cc1ccc(N/C=C2\C(=O)C3(C)CCC2C3(C)C)cc1C (stereo not drawn) | -63.2
Cc1cccc2c1Sc1ccc(Cl)cc1CC2N1CCNCC1 (stereo not drawn) | -
Cc1cc(C)n(C(N)=NC(=O)c2ccc([N+](=O)[O-])cc2)n1 | -154
Cc1ccc(/C=C\c2nccc3c2[nH]c2ccccc23)cc1 | -125
COc1ccc(/C(C)=N/Nc2ncc(Cl)cc2Cl)c(O)c1 | -92.0
O/N=C/c1ccc(OCc2ccccc2)c(Cl)c1 | -104
SMILES | aSyn UTR act
Cc1ccc(C(=O)CSc2nnc(-c3ccco3)n2Cc2ccccc2)cc1 | -96.8
CCOC(=O)c1c(C)[nH]c(N=Nc2ccccc2Cl)c1C | -119
CCc1ccc(-c2cc(C(=O)Nn3cnnc3)c3ccccc3n2)cc1 | -
COc1ccc2cc(C(=O)/C=C/c3cc(OC)c(O)c(OC)c3)ccc2c1 | -71
Cc1cnc(C(=O)Nc2ccc(OC(F)(F)F)cc2)cn1 | -239
O=C(c1ccco1)N1CCN(Cc2ccccc2Br)CC1 | -78.0
CC(C)(C)NC(=S)Nc1ccc(Nc2ccccc2)cc1 | -115
Cc1ccc(C(C)C)c(OCc2ccc(C(=O)N/N=C/c3cccc(O)c3O)cc2)c1 | -
CN(CCc1ccccc1)C(=O)c1cc(COc2ccc(F)cc2Cl)on1 | -82
Oc1ccc(N=Nc2n[nH]c(-c3ccc(Cl)cc3)n2)cc1 | -109.3
Cc1ccc(NC(=O)N2CCCC2)cc1Cl | -73
O=C(NCCCc1ccccc1)c1ccc([N+](=O)[O-])cc1Cl | -83
Nc1ccc(C(=O)Nc2cccc(N)c2)cc1 | -66.9
CN1c2ccccc2C(O)=C(C(=O)Nc2ccccc2)S1(=O)=O | -84
CCOc1ccc(N/C=C/C(=O)c2ccc(C)cc2)c([N+](=O)[O-])c1 | -197.7
CC(C)N1CCC2(CC1)N=C(c1ccc3c(c1)OCO3)CC(c1cc(Cl)ccc1O)N2 (stereo not drawn) | -172.7
CCOc1ccc(S(=O)(=O)Nc2cc(OC)ccc2OC)cc1 | -
COc1ccc(NC(=O)C2C3CC/C=C\CCC32)cc1 (stereo not drawn) | -140.7
COc1cccc(C(=O)Nc2ccc(Cl)c(C(F)(F)F)c2)c1 | -108
